Measurements as given in PubChem BioAssay AID1347056 (Sanford-Burnham Center for Chemical Genomics, 2019).
“And” between values parts separate entries of the source, which are not always exact repeats. Equal values may be shown once. Screen size: about 360,000 compounds; about 3,600 (1%) were called active.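 How the source made its calls: active means compounds whose plate-normalised and pattern-corrected inhibition of the luciferase reporter signal at the single screening dose is 50% or more; inactive means the rest.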 Only a selection was taken, and actives are over-represented in it overall.

experiment: TROY pathway blockers in reporter cells – Q293 LMP1-TROYcd cells, NF-kB luciferase, uHTS, primary screen (AID 1347056); settings: 4 h, at 10 µM, hits give high values

Compound	inhibition
OC1CCCN(c2ncnc3c2nnn3Cc2c(F)cccc2Cl)C1 (stereo unspecified)	-10.3% (inactive)
O=C(Nc1ncccc1O)c1ccc(S(=O)(=O)N2CCCCCC2)cc1	-10.3% (inactive)
Cc1ccc(CN(Cc2cccnc2)C(=S)Nc2cc(Cl)ccc2C)cc1	-0.68% (inactive)
Cc1ccc(S(=O)(=O)N2CCC3(CC2)OCCO3)c(C)c1	5.19% (inactive)
CN(C)S(=O)(=O)c1ccc(Oc2ccc(S(=O)(=O)N(C)C)cc2)cc1	-1.31% (inactive)
O=C(NCC(=O)N1CCN(c2ccccc2F)CC1)c1cccs1	-32.6% (inactive)
Cn1cnc2c1c(=O)n(Cc1ccccc1C#N)c(=O)n2C	2.82% (inactive)
Cc1ccc(SCC(=O)c2cc(C)c(OC(=S)N(C)C)c(C)c2)cc1	63.3% (active)
CCNC(=S)N(CCN(CC)CC)Cc1cc2cc3c(cc2[nH]c1=O)OCO3	7.05% (inactive)
CC1O[C@@H](OC2C(O)C(C)O[C@H](OC(=O)[C@]34CCC(C)(C)C[C@H]3C3=CCC5[C@@]6(C)CC(O)C(O[C@@H]7OC(CO)C(O)[C@@H](O)[C@@H]7O)[C@@](C)(C(=O)O)C6CC[C@@]5(C)[C@]3(CO)CC4)C2O[C@H]2OC(C)[C@@H](O[C@@H]3OCC(O[C@@H]4OC(CO)C(O)[C@H](O)C4O)[C@@H](O)[C@@H]3O)[C@H](O)C2O)C(O)C(O)C1O (stereo partly specified)	5% (inactive)
O=C(N=C1SC2CS(=O)(=O)CC2N1Cc1ccccc1)c1ccccc1 (stereo unspecified)	-0.57% (inactive)
Cc1ccc(NS(=O)(=O)c2ccc(-c3ccc(=O)[nH]n3)o2)c(C)c1	-3.14% (inactive)
CC1(C)SC2C(NC(=O)COc3ccccc3)C(=O)N2C1C(=O)O (stereo unspecified)	-1.14% (inactive) and 4.62% (inactive)
CC(=O)Nc1cccc(C(=O)OCC(=O)c2ccc3c(c2)OCO3)c1	64.7% (active)
CCN(CC)C(=O)c1nc[nH]c1C(=O)N(C)Cc1ccccc1	-9.82% (inactive)
O=C1CSC(=S)N1c1ccc(Cl)c(Cl)c1	33.2% (inactive)
CCOC12CC(C)(C)CC(C)(CC3=C1C(=O)CC(C)(C)C3)C2 (stereo unspecified)	8.44% (inactive)
Cn1cc(/C=C/c2nc3ccccc3c(=O)n2-c2cccc([N+](=O)[O-])c2)c2ccccc21	53.2% (active)
O=C(Nn1c(SCc2ccc([N+](=O)[O-])cc2)nc2ccccc2c1=O)c1ccc(F)cc1	36.3% (inactive)
CCc1ccccc1OCC(=O)Nc1ccc(C)c(S(=O)(=O)N2CCCCCC2)c1	3.2% (inactive)
O=C(Nc1ccc2c(c1)OCCO2)C1CCCC1	81.7% (active)
CCOc1ccc2c(c1)c(=O)c(S(=O)(=O)c1ccc(C)cc1)cn2CC	0.7% (inactive)
CC(NS(=O)(=O)c1ccc(Cl)cc1)C(=O)Nc1ccc2c(c1)OCCO2 (stereo unspecified)	2.15% (inactive)
O=C(C1CCCN(S(=O)(=O)c2ccccc2)C1)N1CCN(c2ccc(F)cc2)CC1 (stereo unspecified)	3.28% (inactive)

Compound	inhibition
O=C(CN1C(=O)c2ccccc2S1(=O)=O)N1CCc2ccccc21	89.1% (active)
Cc1ccc(S(=O)(=O)N(C)c2nc3ccccc3n3c(C(C)C)nnc23)cc1	6.76% (inactive)
Oc1cccc2ccc(/C=C/c3ccc(Br)s3)nc12	45.8% (inactive)
CC(=O)c1cc2c(cc1NC(=O)Cn1nc(-c3ccc(F)cc3)ccc1=O)OCO2	-13.6% (inactive)
O=C(NCc1ccccc1CN1CCCC1)C1CCN(S(=O)(=O)c2ccc(Cl)cc2)CC1	4.08% (inactive)
CC(C)c1nc(CNC(=O)CC2C(=O)NCCN2Cc2cccc(F)c2F)cs1 (stereo unspecified)	4.78% (inactive)
COc1ccc(C(=O)NC2CCCc3c2cnn3-c2cccc(C)c2C)c(OC)n1 (stereo unspecified)	55.4% (active)
COc1ccc(N(CC(=O)Nc2cc(OC)cc(OC)c2)S(=O)(=O)c2c(C)n[nH]c2C)cc1	-9.7% (inactive)
C#CCNC(=O)[C@H](Cc1ccc(C(=O)c2ccccc2)cc1)NC(=O)OC(C)(C)C	5.88% (inactive)
COc1ccc(/C=C2/SC(=O)N(CCCCCC(=O)Nc3ccccc3C(=O)O)C2=S)cc1	62.8% (active)
Cc1ccc(-c2csc(NC(=O)Cn3[nH]c(=O)c4ccccc4c3=O)n2)cc1	55.9% (active)
O=c1c(/C=N/O)coc2ccc(Cl)cc12	12.5% (inactive)
CC(C)n1cnc2c(Nc3cccc(Cl)c3)nc(N(CCO)CCCO)nc21	50.8% (active)
CC(=O)c1ccc(N2CCN(S(=O)(=O)c3ccc4c(c3)CC(=O)N4C)CC2)cc1	-27.6% (inactive)
Cn1cc(CNC(=O)c2ccc(OC3CCN(Cc4ccccn4)CC3)cc2)cn1	-10.1% (inactive)
CC1CC(C)CN(CCOc2cccc3ccccc23)C1 (stereo unspecified)	6.96% (inactive)
Cc1cc(C)cc(NC(=S)NCCc2c[nH]c3ccccc23)c1	1.03% (inactive)
NC(=O)C1(C(N)=O)OC1c1ccc(Cl)cc1Cl (stereo unspecified)	-4.3% (inactive)
CCOC(=O)C1(C)CCCN(C(=O)c2ccc(F)c(Cl)c2)C1 (stereo unspecified)	2.88% (inactive)
Cc1cccc(OC(=O)c2sc3ncn(C)c(=O)c3c2C)c1	-27.1% (inactive)
COc1ccc(N(CC(=O)NCc2ccc(F)cc2)C(=O)CCC(=O)Nc2nccs2)cc1	-6.88% (inactive)
O=C(CC(O)(C(F)(F)F)C(F)(F)F)Nc1ccc(Cl)c(Cl)c1	59.2% (active)
CCCn1c(C)cc(C(=O)COC(=O)c2c(C)nn(-c3ccccc3)c2C)c1C	-3.58% (inactive)
Cc1ccc(SC(CC(=O)c2ccc(C(C)(C)C)cc2)C(=O)O)cc1 (stereo unspecified)	14.6% (inactive)

Compound	inhibition
CCCC(C)C(=O)NCc1ccncc1 (stereo unspecified)	8.22% (inactive)
O=C(Nc1cc(S(=O)(=O)N2CCOCC2)ccc1OCC(F)(F)F)c1ccc(N2CCCC2=O)cc1	1.27% (inactive)
C=CCn1c2c(c3ccccc31)CCC2	-7.49% (inactive)
N#Cc1cccc(NC(=O)COC(=O)c2ccccc2C(=O)c2ccc(Cl)c([N+](=O)[O-])c2)c1	66.1% (active)
COc1ccccc1-c1oc2ccccc2c1C#CCCCCO	2.78% (inactive)
NC(=O)NC(=O)C(OC(=O)CCNS(=O)(=O)c1ccccc1)c1ccccc1 (stereo unspecified)	1.93% (inactive)
Cn1c(-c2ccc(F)cc2)cc2onc(-c3ccccc3Cl)c2c1=O	6.78% (inactive)
c1ccc(CNc2ncnc3[nH]ncc23)cc1	12.9% (inactive)
COC(=O)Cc1cc(=O)oc2c(C)c(O)ccc12	11.1% (inactive)
COC(=O)C1=C(N)Oc2cc(C)oc(=O)c2C1c1cccnc1 (stereo unspecified)	-1.83% (inactive)
CCC(C)(C)NC(=O)CN(Cc1cccs1)C(=O)CNS(=O)(=O)c1ccc(F)cc1	-7.55% (inactive)
O=c1cc(O)c(-c2cccc(C(F)(F)F)c2)c(Cl)[nH]1	-14.8% (inactive)
C[C@H]1CC[C@]2(O[C@@H](CCO)C[C@@H](O)[C@@H]2O)O1	80.2% (active)
COc1ccc(-n2nnnc2SCC(=O)NCc2cccs2)cc1	-11.6% (inactive)
COc1c(C)cc(C(=O)C2CCCN(S(=O)(=O)c3c(C)noc3C)C2)cc1C (stereo unspecified)	50.3% (active)
COc1ccc(Cl)cc1S(=O)(=O)Nc1cccc(C(=O)O)c1	1.76% (inactive)
O=C(Nc1ccc(Br)c2cccnc12)c1ccc(Cn2cc([N+](=O)[O-])cn2)o1	-32.5% (inactive)
OC[C@@H]1CN(Cc2ccc(F)cc2)C[C@H](n2cnc3c(NC4CCCC4)ncnc32)O1	-11.8% (inactive)
Cn1nccc1C(=O)NC1CCCc2c1cnn2-c1ccc(F)cc1F (stereo unspecified)	28% (inactive)
OCC[C@H]1C[C@H](O)[C@@H](O)[C@]2(CCCCO2)O1	-23.7% (inactive)
Cc1ccc(-c2nc3ccc(Br)cn3c2Cc2ccccc2C(F)(F)F)cc1	-33.5% (inactive)
CCOC(=O)Cc1c(C)nc2c(C#N)c(C)nn2c1C	10.1% (inactive)
COc1ccc(C(=O)Nc2ccccc2C(=O)N/N=C/c2ccc(O)c(OC)c2)cc1	84.9% (active)
COC(=O)[C@H](Cc1ccccc1)NC(=O)[C@@H]1C[C@H]1[C@@H](NC(=O)OCc1ccccc1)c1ccccc1	5.51% (inactive)

Compound	inhibition
O=C(COC(=O)c1ccccn1)NNC(=O)c1ccc([N+](=O)[O-])cc1	-4.92% (inactive)
CN(c1ccccc1)S(=O)(=O)c1ccc(Cl)c(C(=O)OCC(N)=O)c1	-2.16% (inactive)
Clc1ccc(Cn2ncc3c(NCc4cccnc4)ncnc32)cc1	58.7% (active)
CCOc1ccc(/C=C(/NC(=O)c2ccccc2)C(=O)NCCC(=O)O)cc1	4.42% (inactive)
CC(Oc1ccc(Br)cc1)C(=O)NCC(c1ccco1)N1CCCCC1 (stereo unspecified)	7.2% (inactive)
CC1CN(C2CCCCC2)c2nc3c(c(=O)n(C)c(=O)n3C)n2C1 (stereo unspecified)	-2.69% (inactive)
Cc1cc(C)c(NC(=O)CN2CCOCCOCCOCCOCC2)c(C)c1	3.84% (inactive)
CCCc1cc(=O)[nH]c2nnc(SCC(=O)Nc3nnc(SCC)s3)n12	-11.1% (inactive)
COc1ccc(C(CNC(=O)c2ccc(OCc3cscn3)cc2)N2CCCC2)cc1 (stereo unspecified)	0.55% (inactive)
O=S(=O)(c1ccc(Br)cc1)N1CCC(c2nc3ccccc3[nH]2)CC1	2% (inactive)
CN(c1ccc2nc3ccccc3c(=O)n2n1)C1CCCCC1	90.3% (active)
Cc1ccccc1NC(=O)C1CCN(C(=O)NC2CCCCC2)CC1	-10.7% (inactive)
COc1ccc2nc(-c3ccccn3)ccc2c1	6.94% (inactive)
COC(=O)c1scc(C)c1NC(=O)CSc1ccc(Cl)cc1	-6.59% (inactive)
O=C(Cn1cnc2ccccc2c1=O)Nc1cccc(S(=O)(=O)N2CCCCC2)c1	6.2% (inactive)
N#Cc1c(-c2cccs2)nc(SCC(=O)c2ccc(Br)cc2)[nH]c1=O	18.2% (inactive)
O=c1c2ccccc2c(-c2ccc(F)cc2)nn1-c1ccc(C(F)(F)F)cc1	-12.3% (inactive)
CCOC(=O)c1c(C)oc2cc(Br)c(OCC(N)=O)cc12	8.9% (inactive)
CC(C)CNc1ncnc2c1cnn2Cc1ccc(Cl)cc1	-3.29% (inactive)
O=C(Nc1cc(-c2nn(CC(=O)N3CCCCC3)c(=O)c3ccccc23)ccc1N1CCOCC1)c1ccc(Cl)cc1	-10.6% (inactive)
O=C(COC(=O)c1cccnc1Cl)NC(=O)NC1CCCCC1	-1.94% (inactive)
CCOC(=O)[C@]12CCC=C1N(Cc1ccco1)C(=O)[C@H](CC(=O)N1CCSCC1)C2	-1.7% (inactive)
COc1ccc(CNc2nnnn2C)cc1	-13.4% (inactive)
Cc1ccc2oc(=O)c3cnn(CC(=O)N(Cc4ccco4)C4CCCCC4)c3c2c1	58.7% (active)
